Measurements: PubChem BioAssay (NCI)
This is part of a sample that, as a whole, favours compounds with a hit. Of some 79,000 tested, about 15% had one in any assay. Activity calls are given as the source filed them. No stated cut-off is given here; in the data, active means growth inhibition above about 70%; inactive means the rest.

What was measured:
[1] = NCI Yeast Anticancer Drug Screen. Data for the rad52 strain (AID 147);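 further: 0% = growth of vehicle-treated control cultures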; conditions: S. cerevisiae rad52 mutant growth inhibition, stronger effect = higher value
Outline: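 Compounds are applied to a genetically defined yeast strain lacking normal DNA damage repair, and inhibition of growth is expressed relative to cultures given vehicle only.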

[2] = NCI Yeast Anticancer Drug Screen. Data for the wt1 strain (AID 149);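 further: 0% = growth of vehicle-treated wt1 cultures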; conditions: S. cerevisiae wt1 strain (SPY 50644) growth inhibition, stronger effect = higher value
Outline: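 wt1 strain grown with compound or vehicle; inhibition taken from the growth difference.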

[3] = NCI Yeast Anticancer Drug Screen. Data for the rad50EPP+ strain (AID 151);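 further: 0% = growth of vehicle-treated control cultures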; conditions: S. cerevisiae rad50 mutant strain, stronger effect = higher value
Outline: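 Compounds were applied to the rad50EPP+ yeast strain, which bears a defined DNA repair alteration, and growth inhibition was determined relative to vehicle-treated cultures.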

[4] = NCI Yeast Anticancer Drug Screen. Data for the mgt1 strain (AID 153); conditions: S. cerevisiae mgt1 mutant growth inhibition, stronger effect = higher value
Outline: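 Strain: mgt1 yeast, one of a set carrying defined DNA damage repair or cell cycle control alterations. Compound-treated growth compared with vehicle.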

[5] = NCI Yeast Anticancer Drug Screen. Data for the rad50 strain (AID 155);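 further: 0% = growth of vehicle-only cultures of the same strain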; conditions: S. cerevisiae rad50 strain growth inhibition, stronger effect = higher value
Outline: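 DNA repair mutant yeast, compound exposure, growth read-out; inhibition is taken relative to vehicle.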

[6] = NCI Yeast Anticancer Drug Screen. Data for the mec2-1 strain (AID 157); conditions: S. cerevisiae mec2-1 strain, stronger effect = higher value
Outline: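 Strain: mec2-1 (DNA repair/cell cycle alteration). Compound exposure, then growth measured; inhibition expressed relative to vehicle.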

[7] = NCI Yeast Anticancer Drug Screen. Data for the sgs1 mgt1 strain (AID 161);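 further: 0% = growth of cultures given vehicle only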; conditions: S. cerevisiae sgs1 mgt1 strain, stronger effect = higher value
Outline: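 Mutant yeast exposed to compound; growth scored against vehicle-only wells.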

[8] = NCI Yeast Anticancer Drug Screen. Data for the CLN2oe strain (AID 163);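 further: 0% = growth of vehicle-only control cultures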; conditions: S. cerevisiae CLN2oe strain, stronger effect = higher value
Outline: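 Growth of a genetically modified yeast strain is measured after compound exposure and compared with cultures given vehicle alone.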

[9] = NCI Yeast Anticancer Drug Screen. Data for the cln2 rad14 strain (AID 165);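 further: 0% = growth equal to vehicle treated cultures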; conditions: S. cerevisiae cln2 rad14 strain, stronger effect = higher value
Outline: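 Compounds are applied to the cln2 rad14 yeast strain, and growth is then compared with that of vehicle-treated cultures to give inhibition.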

[10] = NCI Yeast Anticancer Drug Screen. Data for the bub3 strain (AID 167); conditions: S. cerevisiae bub3 mutant strain, stronger effect = higher value
Outline: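 In this screen, a yeast mutant lacking normal mitotic checkpoint function is challenged with compound. Relative growth versus vehicle gives the inhibition value.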

[11] = NCI Yeast Anticancer Drug Screen. Data for the wt2 strain (AID 169);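 further: 0% = growth of vehicle-treated yeast cultures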; conditions: S. cerevisiae wt2 strain growth inhibition, stronger effect = higher value
Outline: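 This strain belongs to a panel of yeast strains with defined genetic alterations in DNA damage repair or cell cycle control. Compounds are applied, and growth inhibition is measured against vehicle-treated cultures.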

[12] = NCI Yeast Anticancer Drug Screen. Data for the mlh1 strain (AID 171);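 further: 0% = growth of vehicle-treated control cultures of the same strain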; conditions: S. cerevisiae mlh1 strain growth inhibition, stronger effect = higher value
Outline: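 Growth of the mutant yeast strain after compound exposure, expressed as inhibition relative to vehicle-only controls.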

[13] = NCI Yeast Anticancer Drug Screen. Data for the mlh1 rad18 strain (AID 175); conditions: S. cerevisiae mlh1 rad18 strain growth inhibition, stronger effect = higher value
Outline: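 Read-out is yeast growth inhibition, calculated against vehicle-only controls. The compound was applied to a strain engineered with DNA damage repair alterations.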

[14] = NCI Yeast Anticancer Drug Screen. Data for the rad18 strain (AID 177); conditions: S. cerevisiae rad18 mutant growth inhibition, stronger effect = higher value
Outline: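 Growth of the mutant yeast strain after compound exposure, normalised to vehicle-only cultures.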

[15] = at 5.0 µM (retest, dose inferred, filed as 0.5)
[16] = at 50.0 µM (retest, dose inferred, filed as 5.0)

Measured: growth inhibition

O=C1OC(=O)C2CCCC3CCCC1C32 (stereo not drawn)
active: [1]; at 11.0 µM 85% | [1]; at 33.0 µM 90% | [1]; at 100.0 µM 97% | [2]; at 11.0 µM 83% | [2]; at 33.0 µM 90% | [2]; at 100.0 µM 97% | [3]; at 11.0 µM 75% | [3]; at 33.0 µM 90% | [3]; at 100.0 µM 95% | [4]; at 11.0 µM 82% | [4]; at 33.0 µM 87% | [4]; at 100.0 µM 96% | [5]; at 11.0 µM 93% | [5]; at 33.0 µM 96% | [5]; [16] 97% | [5]; at 100.0 µM 96% | [6]; at 11.0 µM 71% | [6]; at 33.0 µM 95% | [6]; [16] 99% | [6]; at 100.0 µM 97% | [8]; at 3.7 µM 71% | [8]; at 11.0 µM 95% | [8]; at 33.0 µM 97% | [8]; at 100.0 µM 96% | [9]; [16] 98% | [10]; at 11.0 µM 93% | [10]; at 33.0 µM 96% | [10]; [16] 99% | [10]; at 50.0 µM 71.5% | [10]; at 100.0 µM 97% | [11]; at 11.0 µM 80% | [11]; at 33.0 µM 89% | [11]; at 100.0 µM 96% | [12]; at 11.0 µM 93% | [12]; at 33.0 µM 96% | [12]; at 100.0 µM 97% | [13]; [16] 98% | [14]; at 11.0 µM 94% | [14]; at 33.0 µM 94% | [14]; at 100.0 µM 97%
inactive: [1]; at 1.2 µM 23% | [1]; at 3.7 µM 67% | [2]; at 1.2 µM 7% | [2]; at 3.7 µM 51% | [3]; at 1.2 µM 42% | [3]; at 3.7 µM 54% | [4]; at 1.2 µM 34% | [4]; at 3.7 µM 48% | [5]; at 1.2 µM 17% | [5]; at 3.7 µM 68% | [5]; [15] -10% | [5]; at 50.0 µM 39% | [6]; at 1.2 µM 39% | [6]; at 3.7 µM 33% | [6]; [15] -8% | [6]; at 50.0 µM 36.8% | [7]; [15] -21% | [7]; [16] 10% | [7]; at 50.0 µM 55.1% | [8]; at 1.2 µM 40% | [9]; [15] 15% | [9]; at 50.0 µM 20.8% | [10]; at 1.2 µM 28% | [10]; at 3.7 µM 66% | [10]; [15] 53% | [11]; at 1.2 µM 36% | [11]; at 3.7 µM 62% | [12]; at 1.2 µM 44% | [12]; at 3.7 µM 64% | [13]; [15] 31% | [13]; at 50.0 µM 26.9% | [14]; at 1.2 µM 25% | [14]; at 3.7 µM 67%
